Assay [1] in a line: NCI Yeast Anticancer Drug Screen. Data for the rad50 strain (AID 155).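 Also: 0% = growth of vehicle-only cultures of the same strain.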 The following applies: S. cerevisiae rad50 strain growth inhibition, stronger effect = higher value. In outline:
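Cells are treated with compound, grown, and their growth is then scored against vehicle-only cultures of the same repair-deficient yeast strain.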

Assay [2] can be described thus: NCI Yeast Anticancer Drug Screen. Data for the sgs1 mgt1 strain (AID 161).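 Also: 0% = growth of cultures given vehicle only.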 The conditions noted are these: S. cerevisiae sgs1 mgt1 strain, stronger effect = higher value. The essentials: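 Read-out: growth inhibition vs vehicle controls. Cells: mutant yeast strain deficient in DNA damage repair.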
Assay [3] can be described thus: NCI Yeast Anticancer Drug Screen. Data for the cln2 rad14 strain (AID 165).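 Also: 0% = growth equal to vehicle treated cultures.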 The conditions noted are these: S. cerevisiae cln2 rad14 strain, stronger effect = higher value. The essentials:
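Growth of compound-exposed yeast (cln2 rad14 genotype) measured and expressed as inhibition relative to vehicle.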

Assay [4] is described as follows: NCI Yeast Anticancer Drug Screen. Data for the bub3 strain (AID 167). The conditions noted are these: S. cerevisiae bub3 mutant strain, stronger effect = higher value. The essentials:
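Part of a panel of yeast mutants defective in DNA damage repair or cell cycle regulation. Each strain is grown with compound, and inhibition is calculated relative to solvent-treated cultures.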

The nature of assay [5]: NCI Yeast Anticancer Drug Screen. Data for the mlh1 rad18 strain (AID 175). The conditions noted are these: S. cerevisiae mlh1 rad18 strain growth inhibition, stronger effect = higher value. The essentials:
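In this whole-cell yeast screen, a strain with altered DNA damage repair is challenged with compound, and its growth is measured against matched vehicle-treated controls.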

The nature of assay [6]: NCI Yeast Anticancer Drug Screen. Data for the mec2-1 strain (AID 157). The conditions noted are these: S. cerevisiae mec2-1 strain, stronger effect = higher value. The essentials:
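Test agents were screened against the mec2-1 yeast strain, with defined DNA repair or cell cycle alteration. Growth was scored as inhibition against vehicle-only controls.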

Where [7] appears, read: at 5.0 µM (retest, dose inferred, filed as 0.5).
Where [8] appears, read: at 50.0 µM (retest, dose inferred, filed as 5.0).

Molecules are shown by their SMILES. “And” between values parts separate entries of the source, which are not always exact repeats. Equal values may be shown once. This is part of a sample that, as a whole, favours compounds with a hit. Of some 79,000 tested, about 15% had one in any assay. A number with no mark means an inactive call. The source made the active and inactive calls. Rule as the data show it: active = growth inhibition above about 70%; inactive = the rest.

With `Cc1cc(N(CCOS(C)(=O)=O)CCOS(C)(=O)=O)ccc1C=Nc1ccc(-c2csc(-c3ccc(Cl)cc3)n2)cc1`, the growth inhibition is 22% in assay [1] (setting [7]); 93% (active) in assay [1] (setting [8]); 93.9% (active) in assay [1] (at 50.0 µM); 18% in assay [2] (setting [7]); 93% (active) in assay [2] (setting [8]); 96.4% (active) in assay [2] (at 50.0 µM). The growth inhibition in assay [3] (setting [7]) is 4%; in assay [3] (setting [8]), 93% (active); in assay [3] (at 50.0 µM), 87.7% (active); in assay [4] (setting [7]) it was -2%; in assay [4] (setting [8]), 88% (active); in assay [4] (at 50.0 µM), 90.3% (active). Moreover, the growth inhibition in assay [5] (setting [7]) was 57%; in assay [5] (setting [8]) it was 95% (active); in assay [5] (at 50.0 µM), 94.9% (active).
As for `Cc1cc(C)nc(/C=C/c2ccc(/C=C/c3cc(C)cc(C)n3)cc2)c1`, the growth inhibition in assay [1] (setting [7]) is -20%; in assay [1] (setting [8]), -4%; in assay [6] (setting [7]), -8%; in assay [6] (setting [8]), 4%; in assay [6] (at 50.0 µM) it was 2.65%; in assay [2] (setting [7]), 7%. In addition, the growth inhibition in assay [2] (setting [8]) was -1%; in assay [2] (at 50.0 µM) it was 11.9%; in assay [3] (setting [7]), -4%; in assay [3] (setting [8]), -11%; in assay [3] (at 50.0 µM), -19.6%; in assay [4] (setting [7]), -7%. Moreover, the growth inhibition in assay [4] (setting [8]) is -11%; in assay [4] (at 50.0 µM), 0.4%; in assay [5] (setting [7]), -11%; in assay [5] (setting [8]), 3%; in assay [5] (at 50.0 µM), 5.5%.
For the compound `O=[N+]([O-])c1cc(Cl)c(Cl)cc1NS(=O)(=O)c1ccccc1`, the growth inhibition in assay [1] (setting [7]) is 17%; in assay [1] (setting [8]) it was 45%; in assay [1] (at 50.0 µM), 29.1%; in assay [2] (setting [7]) it was 7%; in assay [2] (setting [8]), 58%; in assay [2] (at 50.0 µM), 39.4%. Also, the growth inhibition in assay [3] (setting [7]) is 25%; in assay [3] (setting [8]), 84% (active); in assay [3] (at 50.0 µM), 54.5%; in assay [4] (setting [7]), 9%; in assay [4] (setting [8]), 57%; in assay [4] (at 50.0 µM), 40.4%. For the same compound, the growth inhibition in assay [5] (setting [7]) was 10%; in assay [5] (setting [8]), 76% (active); in assay [5] (at 50.0 µM), 71.2% (active).
Take `COc1cc(/C=C/C(C)=O)ccc1O`: the growth inhibition in assay [1] (at 50.0 µM) was 18.1% and 35.2% and 5.45%; in assay [6] (at 50.0 µM), -10.4% and 9.95% and -15.9%; in assay [2] (at 50.0 µM), -6.5% and 21.9% and -16.1%; in assay [3] (at 50.0 µM), -17.4% and -22.3% and -1.45%; in assay [4] (at 50.0 µM), 1.7% and 3.35% and 4.4%; in assay [5] (at 50.0 µM) it was -4.85% and 23.2% and -20.9%.
With `CSc1nc(NN)cc(-c2ccccc2)n1`, the growth inhibition was 0% in assay [1] (setting [7]); 23% in assay [1] (setting [8]); 12.5% in assay [1] (at 50.0 µM); 0% in assay [2] (setting [7]); 57% in assay [2] (setting [8]); 56.7% in assay [2] (at 50.0 µM). The growth inhibition in assay [3] (setting [7]) is 2%; in assay [3] (setting [8]), -2%; in assay [3] (at 50.0 µM) it was 3.1%; in assay [4] (setting [7]), -3%; in assay [4] (setting [8]) it was 68%; in assay [4] (at 50.0 µM) it was 81.2% (active). Also, the results for the growth inhibition in assay [5] (setting [7]), in assay [5] (setting [8]) and in assay [5] (at 50.0 µM) were -1%, 54% and 79.3% (active), respectively.
Take `CCCCCCC(C)c1ccccc1O` (stereo not drawn) (tested in a mixture with another compound): the growth inhibition in assay [6] (setting [7]) was 24%; in assay [6] (setting [8]) it was 100% (active); in assay [6] (at 50.0 µM), 94% (active); in assay [2] (setting [7]), 25%; in assay [2] (setting [8]), 100% (active); in assay [2] (at 50.0 µM), 94% (active). The growth inhibition was 25% in assay [3] (setting [7]); 100% (active) in assay [3] (setting [8]); 93.6% (active) in assay [3] (at 50.0 µM); 37% in assay [4] (setting [7]); 99% (active) in assay [4] (setting [8]); 93% (active) in assay [4] (at 50.0 µM). The figures for the growth inhibition in assay [5] (setting [7]), in assay [5] (setting [8]) and in assay [5] (at 50.0 µM) were 38%, 99% (active) and 92.2% (active), respectively.
As to `Nc1ccc(SSc2ccc(N)cc2)cc1`, the growth inhibition in assay [6] (setting [7]) was -3%; in assay [6] (setting [8]) it was 98% (active); in assay [6] (at 50.0 µM), 61.5%; in assay [2] (setting [7]) it was 2%; in assay [2] (setting [8]), 97% (active); in assay [2] (at 50.0 µM), 57.6%. Moreover, the growth inhibition in assay [3] (setting [7]) was -7%; in assay [3] (setting [8]), 72% (active); in assay [3] (at 50.0 µM), 94.1% (active); in assay [4] (setting [7]) it was 0%; in assay [4] (setting [8]) it was 98% (active); in assay [4] (at 50.0 µM), 95.3% (active). Besides, the results for the growth inhibition in assay [5] (setting [7]), in assay [5] (setting [8]) and in assay [5] (at 50.0 µM) were -1%, 98% (active) and 96.4% (active), respectively.
For the compound `CCCN1C(=O)c2ccccc2C1=O`, the growth inhibition is 1% in assay [6] (setting [7]); -3% in assay [6] (setting [8]); -6.65% in assay [6] (at 50.0 µM); -3% in assay [2] (setting [7]); 4% in assay [2] (setting [8]); 14.1% in assay [2] (at 50.0 µM). Moreover, the growth inhibition in assay [3] (setting [7]) is 10%; in assay [3] (setting [8]) it was 2%; in assay [3] (at 50.0 µM), 36.6%; in assay [4] (setting [7]) it was 10%; in assay [4] (setting [8]), 17%; in assay [4] (at 50.0 µM), -0.55%. The growth inhibition in assay [5] (setting [7]) is 4%; in assay [5] (setting [8]), 0%; in assay [5] (at 50.0 µM), 9.5%.
As to `Cc1c(N)cc(I)cc1[N+](=O)[O-]`, the growth inhibition in assay [1] (setting [7]) was 2%; in assay [1] (setting [8]), 12%; in assay [1] (at 50.0 µM), -4.65%; in assay [6] (setting [7]) it was 9%; in assay [6] (setting [8]), 7%; in assay [6] (at 50.0 µM), 4.2%. The growth inhibition in assay [3] (setting [7]) was 6%; in assay [3] (setting [8]) it was -11%; in assay [3] (at 50.0 µM) it was -32.7%; in assay [4] (setting [7]), -8%; in assay [4] (setting [8]), 2%; in assay [4] (at 50.0 µM) it was 56.8%. Further, the values for the growth inhibition in assay [5] (setting [7]), in assay [5] (setting [8]) and in assay [5] (at 50.0 µM) were -5%, 10% and 13.8%, respectively.
`CCOC(=O)C(CCc1ccccc1[N+](=O)[O-])C(C)=O` (stereo not drawn): the growth inhibition in assay [6] (setting [7]) is 2%; in assay [6] (setting [8]), 11%; in assay [6] (at 50.0 µM) it was 27.6%; in assay [2] (setting [7]), -3%; in assay [2] (setting [8]), 42%; in assay [2] (at 50.0 µM) it was 66.8%. The growth inhibition in assay [3] (setting [7]) is -1%; in assay [3] (setting [8]), 8%; in assay [3] (at 50.0 µM) it was -8.55%; in assay [4] (setting [7]), -3%; in assay [4] (setting [8]), 8%; in assay [4] (at 50.0 µM), 54%. In addition, the growth inhibition in assay [5] (setting [7]) is -20%; in assay [5] (setting [8]), 45%; in assay [5] (at 50.0 µM) it was 69.7%.

Values taken from PubChem BioAssay (NCI).
